Data on 15 compounds can be found in PubChem BioAssay (Tox21).

Molecules are shown by their SMILES. Records with an inconclusive call do not appear. Some structures have more than one record in an assay (separate samples or runs), and their calls can disagree. Active and inactive are the calls of the source. Unless noted, calls follow the shape of the dose curve; as a rule, active = well fitted curve in the direction sought with a large enough effect in the repeat runs; inconclusive = weak or mixed curves; inactive = no such curve, though single readings can be large; an effect the other way counts as inactive or inconclusive.

Experiment [1] in a line: qHTS assay to identify small molecule antagonists of the thyroid receptor (TR) signaling pathway - cell viability counter screen (AID 743064). Also: nearly all actives have a fitted effect of over 50% in size. The essentials: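 GH3.TRE-Luc rat pituitary cells carrying a TRE-luciferase reporter were treated with compound plus 1 nM T3 (final) for 23.5 h at 37 °C. Viability was then read in the same wells by CellTiter-Fluor fluorescence after a further 30 min.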
Background: Quantitative high-throughput screening tests each substance at several concentrations.

Experiment [2] in a line: qHTS assay to identify small molecule antagonists of the thyroid receptor (TR) signaling pathway (AID 743065). Also: nearly all actives have a fitted effect of over 55% in size. Also: potency is read from the fitted curve at half-maximal effect. The method in brief: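 GH3.TRE-Luc rat pituitary cells (two TREs driving luciferase) were dosed with compound, then stimulated with 1 nM T3 (final) for 23.5 h at 37 C. ONE-Glo luminescence was the read-out, with CellTiter-Fluor fluorescence as the cytotoxicity counter-screen.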

The test system of experiment [3] is thyroid hormone receptor (rat, GH3 cells). The experiment is described as follows: qHTS assay to identify small molecule agonists of the thyroid receptor (TR) signaling pathway (AID 743066; calls by dose curve).
For experiment [4], the target named is Estrogen receptor (Homo sapiens) (UniProt P03372). The experiment is described as follows: qHTS assay to identify small molecule antagonists of the estrogen receptor alpha (ER-alpha) signaling pathway (AID 743069; active = well fitted curve in the direction sought with a large enough effect in the signal ratio in the repeat runs, not every such curve was filed as active; the % refers to the signal ratio). The method in brief: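 Reporter cells (ER-alpha-bla, HEK293 background) are conditioned overnight in stripped-serum medium (2% charcoal-stripped FBS). Compound and 17beta-estradiol exposure runs 18 hr at 37C, 5% CO2.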
Estrogen receptor (Homo sapiens), sequence (P03372 whole entry, looked up): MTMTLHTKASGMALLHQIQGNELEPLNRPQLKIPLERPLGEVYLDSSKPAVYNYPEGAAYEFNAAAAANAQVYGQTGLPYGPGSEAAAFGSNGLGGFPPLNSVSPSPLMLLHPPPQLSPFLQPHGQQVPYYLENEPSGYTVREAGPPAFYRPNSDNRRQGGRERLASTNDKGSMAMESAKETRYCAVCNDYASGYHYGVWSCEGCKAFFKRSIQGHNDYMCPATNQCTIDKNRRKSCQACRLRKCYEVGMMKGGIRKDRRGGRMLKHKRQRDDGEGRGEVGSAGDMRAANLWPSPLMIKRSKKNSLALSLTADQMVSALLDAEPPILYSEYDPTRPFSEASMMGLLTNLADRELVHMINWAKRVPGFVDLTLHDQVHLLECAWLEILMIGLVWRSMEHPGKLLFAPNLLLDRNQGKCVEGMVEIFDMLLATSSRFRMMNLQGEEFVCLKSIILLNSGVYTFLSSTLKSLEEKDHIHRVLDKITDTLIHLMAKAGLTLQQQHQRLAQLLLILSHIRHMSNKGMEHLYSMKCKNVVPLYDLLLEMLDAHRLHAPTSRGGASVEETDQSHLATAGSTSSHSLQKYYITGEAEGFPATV

The nature of experiment [5]: qHTS assay to identify small molecule antagonists of the estrogen receptor alpha (ER-alpha) signaling pathway - cell viability counter screen (AID 743074; calls by dose curve;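 also: HEK293 cells carrying ER-alpha-UAS-bla reporter stimulated with 17beta-estradiol; nearly all actives have a fitted effect of over 45% in size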).
Experiment [6] deals with Estrogen receptor (Homo sapiens) (UniProt P03372). The experiment is described as follows: qHTS assay to identify small molecule agonists of the estrogen receptor alpha (ER-alpha) signaling pathway (AID 743075; calls by dose curve;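 also: HEK293 GripTite cells with ER-alpha and UAS-driven beta-lactamase reporter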).
The target is the same in experiment [7]. The experiment is described as follows: qHTS assay to identify small molecule agonists of the estrogen receptor alpha (ER-alpha) signaling pathway using the BG1 cell line (AID 743079). Also: nearly all actives have a fitted effect of over 20% in size. Also: potency is read from the fitted curve at half-maximal effect.
Experiment [8] is described as follows: qHTS assay to identify small molecule antagonists of the estrogen receptor alpha (ER-alpha) signaling pathway using the BG1 cell line (AID 743080; calls by dose curve;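 also: BG1 cells stimulated with 17beta-estradiol alongside compound; nearly all actives have a fitted effect of over 25% in size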; also: potency is read from the fitted curve at half-maximal effect). The method in brief: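 BG1Luc4E2, endogenous ER-alpha, 4xERE-luc; 5 d charcoal-stripped FBS, phenol red free; 24 h plating; cpd + 17beta-estradiol 21.5 h, 37 C/5% CO2; CellTiter-Fluor viability 30 min, then ONE-Glo luciferase 30 min RT.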

The nature of experiment [9]: qHTS assay to identify small molecule antagonists of the estrogen receptor alpha (ER-alpha) signaling pathway using the BG1 cell line - cell viability counter screen (AID 743081).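 Also: compound given together with 17beta-estradiol as the ER stimulus; series mostly up to about 70 µM; nearly all actives have a fitted effect of over 45% in size.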
Another experiment concerns the target Aromatase (Homo sapiens) (UniProt P11511). Put plainly: qHTS assay to identify aromatase inhibitors (AID 743083). Also: series mostly up to about 70 µM; nearly all actives have a fitted effect of over 55% in size.
The nature of experiment [10]: qHTS assay to identify aromatase inhibitors - cell viability counter screen (AID 743084).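 Also: cells stimulated with testosterone during compound exposure; nearly all actives have a fitted effect of over 55% in size.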
In experiment [11] the target is Aryl hydrocarbon receptor (Homo sapiens) (UniProt P35869). The experiment is described as follows: qHTS assay to identify small molecule that activate the aryl hydrocarbon receptor (AhR) signaling pathway (AID 743085). Also: nearly all actives have a fitted effect of over 15% in size. Also: potency is read from the fitted curve at half-maximal effect.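 As to activation: HG2L7.5c1 human HepG2 liver cells with stably integrated DRE-driven firefly reporter; series mostly up to about 70 µM.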 The essentials:
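HepG2 cells (HG2L7.5c1) stably carrying a firefly luciferase reporter driven by 20 dioxin responsive elements were exposed to compound for 24 h at 37C after a 5 h settling period; luminescence rise (ONE-Glo) indicated activation.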

Experiment [12] is described as follows: qHTS assay to identify small molecule that activate the aryl hydrocarbon receptor (AhR) signaling pathway - cell viability counter screen (AID 743086).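 Also: HepG2 liver cells carrying the AhR DRE luciferase reporter; series mostly up to about 70 µM; nearly all actives have a fitted effect of over 45% in size.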 The essentials: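 HepG2-AhR-luc (HG2L7.5c1) cells, 4000/well, treated 24 h at 37 C with compound; viability measured as CellTiter-Fluor fluorescence after 30 min in the same wells as the luciferase read.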

The target in experiment [13] is Peroxisome proliferator-activated receptor gamma (Homo sapiens) (UniProt P37231). The experiment is described as follows: qHTS assay to identify small molecule agonists of the peroxisome proliferator-activated receptor gamma (PPARg) signaling pathway (AID 743094; active = well fitted activation curve with a large enough effect in the signal ratio in the repeat runs, not every such curve was filed as active; the % refers to the signal ratio). The essentials:
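GeneBLAzer PPARg UAS-bla HEK293H cells carrying a stably integrated beta-lactamase reporter were pre-incubated 5 h at 37C, then exposed to compounds in DMSO for 17 h at 37C; LiveBLAzer B/G FRET substrate was added for 1 h at room temperature and fluorescence read.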

Peroxisome proliferator-activated receptor gamma (Homo sapiens), sequence (P37231 whole entry, looked up): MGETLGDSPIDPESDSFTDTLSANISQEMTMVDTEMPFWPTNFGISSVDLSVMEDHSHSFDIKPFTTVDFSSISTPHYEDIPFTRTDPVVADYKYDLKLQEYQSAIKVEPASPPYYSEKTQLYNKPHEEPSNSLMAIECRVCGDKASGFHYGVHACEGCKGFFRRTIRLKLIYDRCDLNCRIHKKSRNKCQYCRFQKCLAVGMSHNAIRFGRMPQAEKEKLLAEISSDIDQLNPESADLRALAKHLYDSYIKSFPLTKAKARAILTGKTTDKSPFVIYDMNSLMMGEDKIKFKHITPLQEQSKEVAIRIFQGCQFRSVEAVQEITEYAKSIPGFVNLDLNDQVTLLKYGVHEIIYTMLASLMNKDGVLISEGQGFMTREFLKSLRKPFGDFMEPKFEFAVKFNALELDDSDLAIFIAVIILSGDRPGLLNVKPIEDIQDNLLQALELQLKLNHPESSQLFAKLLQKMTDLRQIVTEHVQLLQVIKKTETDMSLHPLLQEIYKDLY
Aryl hydrocarbon receptor (Homo sapiens), sequence (P35869 whole entry, looked up): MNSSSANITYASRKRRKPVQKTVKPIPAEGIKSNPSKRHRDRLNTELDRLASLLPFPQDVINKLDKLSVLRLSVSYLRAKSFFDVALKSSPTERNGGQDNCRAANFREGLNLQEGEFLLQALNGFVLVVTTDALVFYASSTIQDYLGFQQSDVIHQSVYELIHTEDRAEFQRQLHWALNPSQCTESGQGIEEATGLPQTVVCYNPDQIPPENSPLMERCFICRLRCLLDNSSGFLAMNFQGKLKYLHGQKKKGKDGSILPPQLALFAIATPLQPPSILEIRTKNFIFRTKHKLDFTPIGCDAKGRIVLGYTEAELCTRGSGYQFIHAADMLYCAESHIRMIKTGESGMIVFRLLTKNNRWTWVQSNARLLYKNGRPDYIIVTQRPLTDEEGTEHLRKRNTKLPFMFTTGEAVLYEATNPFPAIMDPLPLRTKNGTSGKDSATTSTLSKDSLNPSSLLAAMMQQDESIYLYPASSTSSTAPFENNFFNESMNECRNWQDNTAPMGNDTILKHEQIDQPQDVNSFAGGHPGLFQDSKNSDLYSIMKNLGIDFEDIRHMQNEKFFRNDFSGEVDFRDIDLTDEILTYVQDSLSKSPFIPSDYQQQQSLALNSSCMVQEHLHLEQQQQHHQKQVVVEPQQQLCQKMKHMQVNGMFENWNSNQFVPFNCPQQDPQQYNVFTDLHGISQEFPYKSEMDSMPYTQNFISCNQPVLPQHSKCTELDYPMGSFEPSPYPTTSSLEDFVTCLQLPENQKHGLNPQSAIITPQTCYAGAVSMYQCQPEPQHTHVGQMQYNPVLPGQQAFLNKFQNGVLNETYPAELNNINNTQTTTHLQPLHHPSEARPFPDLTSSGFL
Aromatase (Homo sapiens), sequence (P11511 whole entry, looked up): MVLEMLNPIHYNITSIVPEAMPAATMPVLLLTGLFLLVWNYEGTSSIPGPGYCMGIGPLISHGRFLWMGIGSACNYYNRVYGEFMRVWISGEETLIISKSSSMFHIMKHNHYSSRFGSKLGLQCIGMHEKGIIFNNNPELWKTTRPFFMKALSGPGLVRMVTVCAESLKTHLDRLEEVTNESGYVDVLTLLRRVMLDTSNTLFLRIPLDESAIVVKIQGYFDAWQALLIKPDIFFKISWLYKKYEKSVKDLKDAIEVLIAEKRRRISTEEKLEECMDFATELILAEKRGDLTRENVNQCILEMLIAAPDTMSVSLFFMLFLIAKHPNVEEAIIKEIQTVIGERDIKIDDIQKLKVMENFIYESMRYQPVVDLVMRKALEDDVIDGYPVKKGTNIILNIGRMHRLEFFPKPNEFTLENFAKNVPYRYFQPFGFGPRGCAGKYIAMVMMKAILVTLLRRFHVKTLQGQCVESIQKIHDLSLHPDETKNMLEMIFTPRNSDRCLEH

Regarding `Cc1cc(=O)c(C(=O)N[C@@H](C(=O)N[C@@H]2C(=O)N3C(C(=O)O)=C(CSc4nnnn4C)CS[C@H]23)c2ccc(O)cc2)c[nH]1`, the Potency result in experiment [1], in experiment [2], in experiment [3], in experiment [4], in experiment [5] and in experiment [6] was “inactive” in each case. Further, the Potency result (in experiment [8]; in experiment [9]; in the experiment with Aromatase (Homo sapiens); in experiment [10]; in experiment [11]; in [12]) was “inactive” in each case. The Potency result in experiment [13] is “inactive”. Also, in [7], the Potency was 23.7 µM (active).
With `C[C@H](NCCc1ccc(O)cc1)[C@H](O)c1ccc(O)cc1`, the Potency entry in experiment [1], in experiment [2], in experiment [3], in experiment [4], in [5] and in experiment [6] was “inactive” throughout. Also, the Potency result (in [7]; in experiment [8]; in experiment [9]; in the experiment with Aromatase (Homo sapiens); in experiment [10]; in [11]) was “inactive” in each case. In addition, in [12], the Potency entry was “inactive”.
Take `CC12CCC(C[N+](C)(CCC[N+](C)(C)C)C1)C2(C)C` (stereo not given): the Potency entry in [1], in experiment [2], in [3], in experiment [4], in experiment [5] and in [6] was “inactive” throughout. Further, the Potency entry (in experiment [7]; in [8]; in [9]; with Aromatase (Homo sapiens); in [10]; in [11]) was “inactive” each time. The Potency entry in [12] and in [13] was “inactive” each time.
On to `CC[C@H]1OC(=O)C[C@@H](O)[C@H](C)[C@@H](O[C@@H]2O[C@H](C)[C@@H](O[C@H]3C[C@@](C)(O)[C@@H](O)[C@H](C)O3)[C@H](N(C)C)[C@H]2O)[C@@H](CC=O)C[C@@H](C)C(=O)/C=C/C(C)=C/[C@@H]1CO[C@@H]1O[C@H](C)[C@@H](O)[C@@H](OC)[C@H]1OC`, for which the Potency result in [1], in experiment [2], in [3], in [4], in experiment [5] and in experiment [6] was “inactive” each time. Moreover, the Potency result (in experiment [7]; in experiment [9]; in the experiment with Aromatase (Homo sapiens); in experiment [10]; in experiment [11]; in experiment [12]) was “inactive” throughout. For the same compound, the Potency entry in experiment [13] is “inactive”. In addition, in experiment [8], the Potency is 16.8 µM (active) and inactive.
As to `CC[C@H]1OC(=O)C[C@@H](O)[C@H](C)[C@@H](O[C@@H]2O[C@H](C)[C@@H](O)[C@H](N(C)C)[C@H]2O)[C@@H](CCN2C[C@H](C)C[C@H](C)C2)C[C@@H](C)C(=O)/C=C/C(C)=C/[C@@H]1CO[C@@H]1O[C@H](C)[C@@H](O)[C@@H](OC)[C@H]1OC`, the Potency entry in experiment [1], in [2], in [3], in [4], in [5] and in [6] was “inactive” in each case. Also, the Potency result (in experiment [7]; in experiment [8]; in experiment [9]; with Aromatase (Homo sapiens); in experiment [10]; in experiment [11]) was “inactive” each time. Besides, the Potency entry in experiment [12] and in experiment [13] was “inactive” in each case.
Regarding `CCOC(=O)COc1ccc2c(=O)cc(-c3ccccc3)oc2c1`, the Potency result in experiment [1], in experiment [2], in experiment [3], in experiment [4], in [5] and in [6] was “inactive” throughout. Besides, the Potency entry (in experiment [7]; in [8]; in experiment [9]; with Aromatase (Homo sapiens); in experiment [10]; in experiment [11]) was “inactive” throughout. In addition, the Potency entry in [12] and in experiment [13] was “inactive” throughout.
On to `CC1(C)CCC(NC(=O)[C@@H](N)CCC(=O)O)CC1`, for which the Potency result in experiment [1], in experiment [2], in [3], in [4], in experiment [5] and in experiment [6] was “inactive” in each case. For the same compound, the Potency result (in [7]; in experiment [8]; in experiment [9]; in the experiment with Aromatase (Homo sapiens); in experiment [10]; in experiment [11]) was “inactive” each time. Further, the Potency result in experiment [12] and in experiment [13] was “inactive” in each case.
In the case of `O=C1C2CC3CC1CC(O)(C3)C2`, the Potency result in [1], in [2], in experiment [3], in experiment [4], in experiment [5] and in experiment [6] was “inactive” throughout. The Potency entry (in experiment [7]; in experiment [8]; in experiment [9]; with Aromatase (Homo sapiens); in [10]; in experiment [11]) was “inactive” in each case. In addition, the Potency result in [12] and in experiment [13] was “inactive” in each case.
In the case of `CCOC(=O)Cc1ccc(-c2ccccc2)cc1`, the Potency entry in [1], in experiment [2], in experiment [3], in experiment [4], in experiment [5] and in [6] was “inactive” throughout. The Potency result (in experiment [7]; in experiment [8]; in [9]; in the experiment with Aromatase (Homo sapiens); in [10]; in experiment [11]) was “inactive” each time. Further, the Potency result in experiment [12] was “inactive”.
In the case of `C=C1[C@@H]2CC[C@@H](C2)C1(C)C`, the Potency result in experiment [1], in experiment [2], in experiment [3], in [4], in experiment [5] and in [6] was “inactive” each time. The Potency entry (in experiment [8]; in [9]; with Aromatase (Homo sapiens); in experiment [10]; in experiment [11]; in [12]) was “inactive” throughout. Besides, the Potency entry in experiment [13] was “inactive”. Besides, the Potency in experiment [7] is 29.8 µM (active).
For `CC1CCCC(C)N1NC(=O)c1ccc(Cl)c(S(N)(=O)=O)c1` (stereo not given), the Potency entry in experiment [1], in experiment [2], in experiment [3], in experiment [4], in [5] and in [6] was “inactive” in each case. Also, the Potency result (in [7]; in experiment [8]; in [9]; in the experiment with Aromatase (Homo sapiens); in experiment [10]; in experiment [11]) was “inactive” throughout. Moreover, the Potency result in experiment [12] and in experiment [13] was “inactive” in each case.
In the case of `CC(C)CCC[C@@H](C)[C@H]1CC[C@H]2[C@@H]3CC=C4C[C@@H](O)CC[C@]4(C)[C@H]3CC[C@]12C`, the Potency entry in experiment [1], in [2], in experiment [3], in experiment [4], in [5] and in experiment [6] was “inactive” in each case. For the same compound, the Potency entry (in experiment [7]; in experiment [8]; in experiment [9]; with Aromatase (Homo sapiens); in experiment [10]; in experiment [11]) was “inactive” each time. The Potency result in experiment [12] and in experiment [13] was “inactive” each time.
In the case of `CN1C(=O)C[C@@H](C(=O)N[C@@H](Cc2cnc[nH]2)C(=O)N2CCC[C@H]2C(N)=O)NC1=O`, the Potency entry in experiment [1], in [2], in [3], in experiment [4], in experiment [5] and in experiment [6] was “inactive” each time. Besides, the Potency entry (in [7]; in experiment [8]; in experiment [9]; with Aromatase (Homo sapiens); in experiment [10]; in [11]) was “inactive” throughout.
In the case of `CCc1ncnc2cc(OC)c(OC)cc12`, the Potency entry in experiment [1], in [2], in [3], in experiment [4], in [5] and in experiment [6] was “inactive” throughout. The Potency entry (in [7]; in experiment [8]; in [9]; with Aromatase (Homo sapiens); in [10]; in experiment [11]) was “inactive” throughout. In addition, the Potency result in experiment [12] is “inactive”.
For the compound `COc1ccc(/C=C/C(=O)Nc2ccccc2C(=O)O)cc1OC`, the Potency entry in experiment [1], in experiment [3], in experiment [4], in [5], in experiment [6] and in [7] was “inactive” each time. The Potency entry (in experiment [9]; with Aromatase (Homo sapiens); in experiment [10]; in experiment [12]; in experiment [13]) was “inactive” each time. The Potency was 4.73 µM (active) in experiment [2], 8.41 µM (active) in experiment [8] and 3.35 µM (active) in experiment [11].
